# Results filed as inconclusive are left out. Activity calls are given as the source filed them. Unless noted, calls come from the whole dose curve; as a rule, active = well fitted curve in the direction sought with a large enough effect; inconclusive = small, poorly fitted or top-dose-only effect, or another doubt; inactive = no such curve, though single readings can be large; an effect the other way counts as inactive or inconclusive.
# Key:
# [1] = biological target: Lysosomal acid glucosylceramidase (Homo sapiens) (UniProt P04062); test: Glucocerebrosidase-p2 (AID 348; in the data active = potency below about 10 µM; note: potency is the fitted concentration of half-maximal effect); conditions: purified GBA, blue fluorogenic substrate, 40 min
# Summary of the method: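 Normal human glucocerebrosidase (0.2 nM) with blue fluorogenic substrate (80 uM final) in citrate/phosphate pH 5.9 with 10mM sodium taurocholate, 0.01% tween-20; 40 min RT, NaOH/glycine stop; fluorescence Ex 365/Em 440; AC50 from a titration from 0.6 nM upwards.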
# [2] = AP1 Signaling Pathway (AID 357; active = well fitted curve in either direction with a large enough effect, not every such curve was filed as active;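 note: ME-180 reporter cells stimulated with EGF at its EC50 level; % is set by controls: 0 for no effect and ±100 for the full control effect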); conditions: ME-180 AP-1-bla reporter, EGF-induced, beta-lactamase ratio, 5 h; at 7.69 µM (top of the series) unless noted
# Summary of the method: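 First, ME-180 AP-1-bla cells were cultured overnight at 37 °C in low-serum Opti-MEM. Next, titrated compounds with EC50 EGF were incubated 5 hours. Finally, CCF4 was added for 2.5 hours and the 460/530 nm ratio recorded.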
# [3] = biological target: Cytochrome P450 1A2 (Homo sapiens) (UniProt P05177); test: p450-cyp1a2 (AID 410; calls by dose curve; note: potency is the fitted concentration of half-maximal effect;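 for activity change, negative = inhibition: -100% = full effect of reference inhibitor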); conditions: recombinant CYP1A2, luciferin-ME demethylation, luminescence; series mostly up to 57 µM
# Summary of the method: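 20nM CYP1A2, 100uM Luciferin-ME (=Km), 100mM KPO4; cpd 10 min RT; +NADPH regen, 60 min RT; stop/detect 20 min; luminescence. Normalized to furafylline 57 uM = full inhibition.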
# [4] = NFAT Signaling Pathway (AID 444; active = well fitted curve in either direction with a large enough effect, not every such curve was filed as active;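 note: carbachol stimulus at about its EC50 of 1 µM final; % is set by controls: 0 for no effect and ±100 for the full control effect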); conditions: Jurkat NFAT-bla M1, carbachol, beta-lactamase ratio, 5 h; at 7.69 µM (top of the series) unless noted
# Summary of the method: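 Jurkat cells with NFAT-driven β-lactamase reporter and co-expressed M1 receptor, stimulated with carbachol (final 1 uM, ~EC50), compound titration, 5 h at 37 °C. CCF4 loaded 1 h at RT; 460/530 nm ratio gave %activity and AC50.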
# [5] = Stat Signaling Pathway (AID 446; active = well fitted curve in either direction with a large enough effect, not every such curve was filed as active;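 note: ME-180 cervical cancer cells given 40 pM IL-6 alongside compound; SIE-controlled beta-lactamase reporter measured as 460/530 nm FRET emission ratio; % is set by controls: 0 for no effect and ±100 for the full control effect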); conditions: ME-180 SIE beta-lactamase reporter, IL-6 stimulated, 5 h; at 7.69 µM (top of the series) unless noted
# Summary of the method: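 Compound effects on IL-6-induced STAT reporter activity were measured in ME-180 cells. After overnight culture, cells were co-treated with 40 pM IL-6 for 5 hrs before beta-lactamase substrate loading at room temperature.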
# [6] = biological target: Glucocorticoid receptor (Homo sapiens) (UniProt P04150); test: GR-GFP Redistribution (AID 450;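 active = compounds whose dose series gives a full or clear partial fitted curve of increased nuclear translocation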; note: potency is the fitted concentration of half-maximal effect); conditions: U2OS GR-GFP nuclear translocation, laser cytometry, 2 h
# [7] = biological target: Glucocorticoid receptor (Homo sapiens) (UniProt P04150); test: GR-EFC Redistribution (AID 451; calls by dose curve; note: potency is the fitted concentration of half-maximal effect); conditions: CHO-K1 GR-EFC translocation, beta-gal luminescence, 2 h
# Summary of the method: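 CHO-K1 cells expressing nuclear EA and GR-ED fragments of b-gal; compounds titrated up to 46 uM final, 2 h at 37 C. GR nuclear translocation read as complemented b-gal luminescence after 1 h RT detection.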
# [8] = biological target: Mitogen-activated protein kinase 10 (Mus musculus) (UniProt Q61831); test: JNK3 AlphaScreen Assay (AID 530; active = well fitted curve in either direction with a large enough effect, not every such curve was filed as active;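 note: kinase came from lysate of stimulated human HepG2 cells; signal reports phosphorylation of biotinylated GST-cJun 1-79 at Ser73 with 10 µM ATP; % is set by controls: 0 for no effect and ±100 for the full control effect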); conditions: JNK3 lysate, c-Jun phosphorylation; series mostly up to 57.1 µM
# Summary of the method: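 HepG2 lysate (IL-1b/TNFa pre-activated) + biotin-GST-cJun 1-79 + anti-pSer73 cJun; cpd titration, 15 min RT; ATP 10 uM start; Tris pH 7.6, MgCl2, DTT, vanadate; beads in EDTA buffer; AlphaScreen.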
# [9] = biological target: 3',5'-cyclic-AMP phosphodiesterase 4B (Homo sapiens) (UniProt Q07343); test: qHTS Assay for Inhibitors of PDE-IV (AID 607; active = well fitted activation curve with a large enough effect in the main read-out, with a control signal flat, not every such curve was filed as active; note: % of control where 0% means no effect); conditions: HEK293 ACTOne CNG channel cells, membrane potential fluorescence; series mostly up to 22.9 µM
# Summary of the method: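 ACTOne HEK293 cells carry a modified cAMP-gated CNG channel and express endogenous PDE4; plated 1000 cells/well, compounds up to 22.9 uM final. Membrane-potential dye fluorescence (ex 535/em 590) was read; parental cells received 10 uM forskolin + 100 uM RO 20-1724.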
# [10] = biological target: Cytochrome P450 3A4 (Homo sapiens) (UniProt P08684); test: qHTS Assay for Activators of Cytochrome P450 3A4 (AID 885); conditions: recombinant CYP3A4, Luciferin-PPXE luminescence, 60 min; series mostly up to 57.1 µM; note: nearly all actives have a fitted effect of over 65% in size
# Summary of the method: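 CYP3A4 activity: Luciferin-PPXE O-dealkylation, 25uM substrate, 200mM KPO4, RT throughout. Read-out is luciferase luminescence; higher values reflect activation.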
# [11] = qHTS Assay for Lipid Storage Modulators (AID 1519; calls by dose curve); conditions: Drosophila S3 cells, BODIPY lipid droplet/cell ratio, laser cytometry, cells loaded with oleic acid; for activity change, negative = inhibition: at 57.5 µM (top of the series)
# Summary of the method: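 Cells seeded at 5,000 per well were treated with compounds over a concentration series and loaded with oleic acid (400 uM, as added). Lipid droplet fluorescence (488 nm excitation, 500-530 nm channel) was read by laser-scanning cytometry and normalized to 20 uM Triacsin C.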
# [12] = biological target: Dual specificity protein kinase CLK4 (Homo sapiens) (UniProt Q9HAZ1); test: qHTS Assay for Inhibitors of CDC-like Kinase 4 (Kinase-Glo Assay) (AID 1770); conditions: recombinant Clk4, Kinase-Glo ATP depletion luminescence; series mostly up to 66.7 µM; note: nearly all actives have a fitted effect of over 65% in size; note: potency is the fitted concentration of half-maximal effect
# Summary of the method: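 Substrate mix (RS peptide 100 uM, ATP 1 uM) dispensed, compound pinned in, then Clk4 added to 25 nM final. Incubated 4.5 h at RT; Kinase-Glo reagent added, luminescence read after 5 min.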
# [13] = biological target: Dual specificity protein kinase CLK4 (Homo sapiens) (UniProt Q9HAZ1); test: qHTS Assay for Inhibitors of CDC-like Kinase 4 (ADP-Glo Assay) (AID 1771); conditions: recombinant CLK4, ADP-Glo luminescence; series mostly up to 80 µM; note: nearly all actives have a fitted effect of over 70% in size; note: potency is the fitted concentration of half-maximal effect
# Summary of the method: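 25 nM Clk4, 100 uM RS peptide, 1 uM ATP (final); 2 mM MgCl2, 0.5 mM EGTA, 2.5 mM DTT, 0.01% Triton X-100; 1 hr RT. ADP-Glo readout: ATP depletion 45 min, conversion/luciferase 30 min, luminescence.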
# [14] = biological target: Ubiquitin carboxyl-terminal hydrolase 1 (Homo sapiens) (UniProt O94782); test: Inhibitors of USP1/UAF1: Pilot qHTS (AID 504865); conditions: purified USP1/UAF1, Ub-rhodamine cleavage fluorescence; series mostly up to 54.9 µM;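 note: rhodamine fluorescence freed from ubiquitin-rhodamine substrate followed over time; top concentration of the series differs between compounds; % is set by controls: 0 for no effect and ±100 for the full control effect; nearly all actives have a fitted effect of over 35% in size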
# Summary of the method: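 In 50mM HEPES pH 7.8 containing 0.5mM EDTA, 1mM TCEP, 0.1 mg/ml BSA and 0.01% Tween-20, 1nM USP1/UAF1 is exposed to compound for 15 min, then Ub-Rho (150nM final) is added and fluorescence is read over time.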
# [15] = Primary qHTS for small molecule stabilizers of the endoplasmic reticulum resident proteome: Secreted ER Calcium Modulated Protein (SERCaMP) assay (AID 1508630); conditions: SH-SY5Y GLuc-SERCaMP (Gaussia luciferase released on ER calcium loss) secretion, thapsigargin, luminescence; series mostly up to 38.4 µM; note: % is set by controls: 0 for no effect and ±100 for the full control effect
# Summary of the method: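 The SH-SY5Y reporter protocol was run at 3 concentrations up to 38.3 uM (primary) or 11 concentrations (follow-up): 16 h compound, 100 nM thapsigargin for 4 h, then extracellular luciferase luminescence.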
# [16] = biological target: Cytochrome P450 3A4 (Homo sapiens) (UniProt P08684); test: qHTS Assay for Inhibitors and Substrates of Cytochrome P450 3A4 (AID 884); conditions: recombinant CYP3A4, Luciferin-PPXE luminescence; series mostly up to 57.1 µM; note: potency is the fitted concentration of half-maximal effect; nearly all actives have a fitted effect of over 50% in size
# Summary of the method: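 Luminescent readout of luciferin produced by CYP3A4 (20 nM) dealkylation of Luciferin-PPXE, 25 uM (its KM). NADPH-driven reaction ran 60 min at RT after 10 min compound preincubation; data scaled to 57 uM ketoconazole as 100% inhibition.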
# [17] = biological target: Dual specificity protein kinase CLK4 (Homo sapiens) (UniProt Q9HAZ1); test: qHTS Assay for Inhibitors of CDC-like Kinase 4 (ADP-FP Assay) (AID 1795); conditions: Transcreener ADP fluorescence polarization; series mostly up to 50 µM; note: nearly all actives have a fitted effect of over 60% in size; note: potency is the fitted concentration of half-maximal effect
# Summary of the method: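 Clk4 6.25 nM; RS peptide 100 uM; ATP 1 uM; 25 mM Tris pH 7.5, 10 mM MgCl2; 1 h reaction. ADP detected via antibody/orange tracer FP displacement; TG003 positive control.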
# [18] = qHTS Assay for Identification of Small Molecule Agonists for Hypoxia Response Element Signaling Pathway (AID 914; active = well fitted activation curve with a large enough effect in the signal ratio, with a control signal flat, not every such curve was filed as active; the % refers to the signal ratio; note: % of control where 0% means no effect); conditions: ME-180 (cervical carcinoma) HRE-bla reporter, beta-lactamase ratio, CoCl2, 17 h; activation: stronger effect = higher value
# Summary of the method: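 AC50 values come from titration-series %Activity, taken as the 460/530nm ratio of CCF4 fluorescence (excitation 405nm). CellSensor HRE-bla ME-180 cells were treated 17 hours at 37 C with compound plus an EC50 level of CoCl2.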
# [19] = measured here: cell count channel max response
# [20] = measured here: lipid channel max response
# Sequence of Glucocorticoid receptor (Homo sapiens) (P04150 whole entry, looked up, the tested form may be a part): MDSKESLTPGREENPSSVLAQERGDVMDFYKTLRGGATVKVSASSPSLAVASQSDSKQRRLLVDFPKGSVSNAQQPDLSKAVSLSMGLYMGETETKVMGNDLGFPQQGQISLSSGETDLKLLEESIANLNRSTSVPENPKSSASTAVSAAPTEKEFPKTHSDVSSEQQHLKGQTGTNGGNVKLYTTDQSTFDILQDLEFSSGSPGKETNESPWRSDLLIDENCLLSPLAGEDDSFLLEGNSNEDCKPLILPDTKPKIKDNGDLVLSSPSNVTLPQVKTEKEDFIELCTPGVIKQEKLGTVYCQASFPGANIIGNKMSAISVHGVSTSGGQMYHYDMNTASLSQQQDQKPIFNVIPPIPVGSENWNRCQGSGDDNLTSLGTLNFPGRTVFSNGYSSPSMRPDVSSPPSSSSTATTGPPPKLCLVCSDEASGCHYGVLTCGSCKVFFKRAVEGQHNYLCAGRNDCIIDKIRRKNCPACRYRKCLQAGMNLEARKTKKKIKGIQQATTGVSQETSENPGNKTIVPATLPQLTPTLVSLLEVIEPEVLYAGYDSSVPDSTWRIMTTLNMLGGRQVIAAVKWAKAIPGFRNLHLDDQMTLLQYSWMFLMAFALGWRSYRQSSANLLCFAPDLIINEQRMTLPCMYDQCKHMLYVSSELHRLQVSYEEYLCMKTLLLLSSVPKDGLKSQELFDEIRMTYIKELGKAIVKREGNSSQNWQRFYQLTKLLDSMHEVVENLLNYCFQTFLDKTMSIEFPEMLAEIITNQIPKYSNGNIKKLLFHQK
# Sequence of Dual specificity protein kinase CLK4 (Homo sapiens) (Q9HAZ1 whole entry, looked up): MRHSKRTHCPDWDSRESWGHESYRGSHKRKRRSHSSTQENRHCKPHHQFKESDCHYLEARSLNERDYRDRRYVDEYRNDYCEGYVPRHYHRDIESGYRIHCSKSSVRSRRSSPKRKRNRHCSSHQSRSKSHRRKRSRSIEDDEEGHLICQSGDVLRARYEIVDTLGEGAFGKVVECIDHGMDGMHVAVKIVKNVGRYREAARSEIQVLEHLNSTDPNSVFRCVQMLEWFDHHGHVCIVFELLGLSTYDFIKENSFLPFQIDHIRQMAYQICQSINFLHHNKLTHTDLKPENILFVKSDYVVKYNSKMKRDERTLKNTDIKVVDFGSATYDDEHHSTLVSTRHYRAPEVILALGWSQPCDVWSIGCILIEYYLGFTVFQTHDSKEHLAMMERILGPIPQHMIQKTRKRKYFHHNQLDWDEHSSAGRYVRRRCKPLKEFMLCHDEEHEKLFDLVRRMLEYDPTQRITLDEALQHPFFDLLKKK
# Sequence of Cytochrome P450 3A4 (Homo sapiens) (P08684 whole entry, looked up): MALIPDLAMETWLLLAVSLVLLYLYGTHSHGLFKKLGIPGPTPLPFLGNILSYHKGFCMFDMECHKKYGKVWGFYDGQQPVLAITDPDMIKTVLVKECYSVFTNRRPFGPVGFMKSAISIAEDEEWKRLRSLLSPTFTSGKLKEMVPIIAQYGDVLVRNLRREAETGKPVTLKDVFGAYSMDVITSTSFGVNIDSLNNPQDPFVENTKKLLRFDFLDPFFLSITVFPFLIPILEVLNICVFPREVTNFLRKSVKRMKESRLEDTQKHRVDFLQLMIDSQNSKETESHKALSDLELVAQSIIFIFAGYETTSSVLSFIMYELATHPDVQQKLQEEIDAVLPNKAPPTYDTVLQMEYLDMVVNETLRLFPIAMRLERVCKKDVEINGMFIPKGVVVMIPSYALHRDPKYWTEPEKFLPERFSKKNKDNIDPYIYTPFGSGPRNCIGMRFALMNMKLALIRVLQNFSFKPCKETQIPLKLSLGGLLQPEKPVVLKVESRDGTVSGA
# Sequence of Ubiquitin carboxyl-terminal hydrolase 1 (Homo sapiens) (O94782 whole entry, looked up): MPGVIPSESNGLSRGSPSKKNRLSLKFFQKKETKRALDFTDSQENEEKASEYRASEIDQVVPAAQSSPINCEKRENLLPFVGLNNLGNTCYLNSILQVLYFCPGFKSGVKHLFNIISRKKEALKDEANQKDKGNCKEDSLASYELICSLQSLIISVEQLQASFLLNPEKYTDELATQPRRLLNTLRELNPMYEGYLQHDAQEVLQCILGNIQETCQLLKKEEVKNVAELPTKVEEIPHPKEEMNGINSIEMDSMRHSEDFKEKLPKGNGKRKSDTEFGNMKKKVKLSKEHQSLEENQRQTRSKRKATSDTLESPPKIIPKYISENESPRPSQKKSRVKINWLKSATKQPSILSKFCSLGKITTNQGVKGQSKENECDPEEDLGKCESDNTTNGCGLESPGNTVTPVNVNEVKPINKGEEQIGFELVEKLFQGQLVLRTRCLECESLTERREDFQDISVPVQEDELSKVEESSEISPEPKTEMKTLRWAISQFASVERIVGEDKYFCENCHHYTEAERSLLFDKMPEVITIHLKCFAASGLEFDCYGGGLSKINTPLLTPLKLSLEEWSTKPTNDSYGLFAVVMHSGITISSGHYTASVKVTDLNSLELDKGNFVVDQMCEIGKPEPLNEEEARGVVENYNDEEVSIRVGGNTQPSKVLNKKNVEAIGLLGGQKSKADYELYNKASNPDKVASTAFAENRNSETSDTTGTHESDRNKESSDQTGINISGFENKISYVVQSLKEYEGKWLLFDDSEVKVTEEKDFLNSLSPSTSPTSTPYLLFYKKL
# Sequence of Cytochrome P450 1A2 (Homo sapiens) (P05177 whole entry, looked up): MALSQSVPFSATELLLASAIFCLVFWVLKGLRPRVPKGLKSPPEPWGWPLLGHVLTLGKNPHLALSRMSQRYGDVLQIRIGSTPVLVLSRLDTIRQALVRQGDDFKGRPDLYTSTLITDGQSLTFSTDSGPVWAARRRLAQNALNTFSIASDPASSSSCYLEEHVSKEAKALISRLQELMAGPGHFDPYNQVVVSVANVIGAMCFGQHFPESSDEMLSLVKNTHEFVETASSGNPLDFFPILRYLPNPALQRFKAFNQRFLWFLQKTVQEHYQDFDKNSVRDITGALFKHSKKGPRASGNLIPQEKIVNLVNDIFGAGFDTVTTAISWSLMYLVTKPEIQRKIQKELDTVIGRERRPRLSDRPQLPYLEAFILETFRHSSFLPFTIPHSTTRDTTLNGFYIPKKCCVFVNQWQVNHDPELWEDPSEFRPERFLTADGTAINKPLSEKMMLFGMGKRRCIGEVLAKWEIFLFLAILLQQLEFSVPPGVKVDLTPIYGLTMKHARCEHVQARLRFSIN
# Sequence of Lysosomal acid glucosylceramidase (Homo sapiens) (P04062 whole entry, looked up): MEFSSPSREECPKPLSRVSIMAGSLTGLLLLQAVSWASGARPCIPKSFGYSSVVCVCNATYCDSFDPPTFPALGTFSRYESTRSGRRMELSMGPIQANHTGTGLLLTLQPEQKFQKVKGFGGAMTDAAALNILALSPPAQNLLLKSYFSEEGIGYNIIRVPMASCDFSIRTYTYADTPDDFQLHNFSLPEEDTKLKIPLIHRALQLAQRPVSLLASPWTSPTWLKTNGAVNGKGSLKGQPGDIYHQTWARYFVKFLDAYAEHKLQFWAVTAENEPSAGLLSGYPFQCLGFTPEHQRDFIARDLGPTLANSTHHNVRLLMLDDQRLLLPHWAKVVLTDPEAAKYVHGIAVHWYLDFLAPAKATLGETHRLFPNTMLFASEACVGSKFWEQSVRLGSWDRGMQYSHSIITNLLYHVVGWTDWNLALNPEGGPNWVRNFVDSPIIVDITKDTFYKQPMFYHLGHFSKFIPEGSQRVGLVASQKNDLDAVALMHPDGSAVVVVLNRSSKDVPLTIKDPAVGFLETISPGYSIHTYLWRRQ
# Sequence of 3',5'-cyclic-AMP phosphodiesterase 4B (Homo sapiens) (Q07343 whole entry, looked up): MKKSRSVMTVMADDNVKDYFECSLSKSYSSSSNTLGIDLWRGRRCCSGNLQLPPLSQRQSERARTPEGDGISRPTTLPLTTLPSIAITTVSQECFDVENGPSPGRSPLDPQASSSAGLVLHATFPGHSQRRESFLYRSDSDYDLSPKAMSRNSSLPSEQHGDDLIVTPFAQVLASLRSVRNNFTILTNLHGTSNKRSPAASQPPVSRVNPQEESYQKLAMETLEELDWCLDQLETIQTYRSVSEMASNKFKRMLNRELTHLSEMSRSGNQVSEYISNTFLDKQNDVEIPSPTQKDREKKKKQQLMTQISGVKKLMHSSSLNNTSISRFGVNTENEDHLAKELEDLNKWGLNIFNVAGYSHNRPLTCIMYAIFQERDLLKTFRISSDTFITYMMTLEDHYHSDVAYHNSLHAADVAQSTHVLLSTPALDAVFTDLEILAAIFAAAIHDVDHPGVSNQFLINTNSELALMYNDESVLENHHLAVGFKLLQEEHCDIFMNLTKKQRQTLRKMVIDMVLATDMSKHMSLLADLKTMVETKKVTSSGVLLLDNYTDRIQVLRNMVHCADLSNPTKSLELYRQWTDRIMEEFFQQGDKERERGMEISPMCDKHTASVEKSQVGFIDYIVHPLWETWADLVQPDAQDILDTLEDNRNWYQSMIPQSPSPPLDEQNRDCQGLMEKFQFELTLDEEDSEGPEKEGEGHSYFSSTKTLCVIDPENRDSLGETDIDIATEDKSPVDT
Compound,Potency [1],"activity change, negative = inhibition [2]",Potency [3],"activity change, negative = inhibition [4]","activity, negative = inhibition [5]",Potency [6],Potency [7],outcome [8],Potency [9],Potency [10],"activity change, negative = inhibition [11]","max response [11, 19] [%]","max response [11, 20] [%]",Potency [12],Potency [13],Potency [14],Potency [15],Potency [16],Potency [17],activation [18]
COc1cccc(-c2cc(N(C)Cc3ccco3)ncn2)c1,> 11.4 µM (inactive),22.2% (inactive),0.794 µM (active),-17.2% (inactive),-2% (inactive),> 46 µM (inactive),> 46 µM (inactive),inactive,inactive,inactive,8.28% (inactive),20.9,28.5,12.6 µM (active),14.1 µM (active),inactive,inactive,,,
CC(=O)NCCNc1ncnc2ccc(-c3cccc(NS(C)(=O)=O)c3)cc12,> 11.4 µM (inactive),3.51% (inactive),15.8 µM (active),7.81% (inactive),6.44% (inactive),> 46 µM (inactive),> 46 µM (inactive),inactive,inactive,inactive,1.93% (inactive),24.3,24.6,12.6 µM (active),12.6 µM (active),inactive,inactive,,,
COc1ccccc1CNc1cc(-c2c(C)noc2C)ncn1,> 11.4 µM (inactive),14.8% (inactive),5.01 µM (active),-3.28% (inactive),-4.72% (inactive),> 46 µM (inactive),> 46 µM (inactive),inactive,inactive,inactive,10.8% (inactive),30,41.7,15.8 µM (active),17.8 µM (active),inactive,inactive,,,
COc1ccc(-n2c(=O)c(-c3cccs3)nc3cncnc32)cc1,> 11.4 µM (inactive),-19.3% (inactive),10 µM (active),0.0711% (inactive),-0.243% (inactive),> 9.22 µM (inactive),> 46 µM (inactive),inactive,,,-10.8% (inactive),28.9,11.5,inactive,inactive,inactive,inactive,,,
c1cncc(CNc2ncncc2-c2cccnc2)c1,,3.11% (inactive),5.01 µM (active),1.94% (inactive),12.2% (inactive),> 46 µM (inactive),> 46 µM (inactive),inactive,inactive,inactive,2.51% (inactive),25.3,26.2,inactive,inactive,inactive,inactive,2 µM (active),inactive,
Cc1ccccc1-c1cc(N2CCN(C)CC2)ncn1,,-0.925% (inactive),,-7.69% (inactive),-0.251% (inactive),> 46 µM (inactive),> 46 µM (inactive),inactive,inactive,,-4.37% (inactive),3.49,-4.04,inactive,inactive,inactive,inactive,,inactive,
COCCNc1ncnc2ccc(-c3cccc(NS(C)(=O)=O)c3)cc12,,-19.3% (inactive),0.794 µM (active),,-4.92% (inactive),> 46 µM (inactive),> 46 µM (inactive),inactive,inactive,inactive,1.59% (inactive),-7.37,-7.54,12.6 µM (active),8.91 µM (active),inactive,inactive,,11.2 µM (active),
O=c1cnc2cncnc2n1Cc1ccccc1,,-12.8% (inactive),25.1 µM (active),-13.5% (inactive),-12.1% (inactive),> 9.22 µM (inactive),,inactive,,inactive,0.677% (inactive),15,14,inactive,inactive,inactive,inactive,,inactive,
COc1cccc(-c2ccc3ncnc(NCc4ccccc4)c3c2)c1,,,,,,> 46 µM (inactive),> 46 µM (inactive),inactive,inactive,,-5.64% (inactive),-2.9,-10.2,2 µM (active),2.24 µM (active),inactive,inactive,,0.794 µM (active),
CN(C)c1ncc2nc(-c3cc(F)cc(F)c3)c(=O)n(C[C@H]3CCCO3)c2n1,> 11.4 µM (inactive),19.6% (inactive),0.0794 µM (active),9.35% (inactive),29.3% (inactive),> 9.22 µM (inactive),> 46 µM (inactive),inactive,inactive,,7.12% (inactive),15.3,23.7,inactive,inactive,inactive,inactive,,,
COc1cccc(-c2cncnc2NC2CCNCC2)c1,> 11.4 µM (inactive),-6.98% (inactive),inactive,9.29% (inactive),13.9% (inactive),> 46 µM (inactive),> 46 µM (inactive),inactive,inactive,,2.06% (inactive),12.6,15.6,inactive,inactive,inactive,inactive,,,
COCCn1c(=O)c(-c2cccc(C#N)c2)nc2cnc(OC)nc21,,-22.4% (inactive),,4.96% (inactive),-9.77% (inactive),> 9.22 µM (inactive),> 46 µM (inactive),inactive,inactive,,4.12% (inactive),19.6,22,inactive,inactive,,inactive,,inactive,-7.08% (inactive)

# Source: PubChem BioAssay (NCATS)
